# Experimental data as given in PubChem BioAssay (NCATS).
# Results filed as inconclusive are left out. Active and inactive are the calls of the source. Calls follow the shape of the dose curve; as a rule, active = well fitted curve in the direction sought with a large enough effect; inconclusive = small, poorly fitted or top-dose-only effect, or another doubt; inactive = no such curve, though single readings can be large or run the other way.
# Target: Ferritin light chain (Equus caballus) (UniProt P02791)
# Assay: qHTS Validation Assay for Identification of Novel General Anesthetics (AID 2323)
# Settings: horse apoferritin, anesthetic-site fluorescent probe displacement; series mostly up to 76.9 µM
# Text: Source: NIH Chemical Genomics Center [NCGC]
# Assay Submitter: Roderic Eckenhoff, University of Pennsylvania
# Screening Center PI: Christopher P. Austin, NIH
# Probe Development: NIH Chemical Genomics Center [NCGC]
# Anesthetic development has remained a largely empirical process. There are growing concerns about the cognitive effects of known general anesthetics and acceleration of the onset of neurodegenerative disease. The compounds' toxicity and multiple specific binding targets in the mammalian brain [4] has made them less attractive as drug leads. In this assay, a GABAergic mimetic model system, apoferritin and a profluorescent 1-aminoanthracene ligand (1-AMA), was used to construct a competitive binding assay for identification of novel general anesthetics. The assay was validated for 1-AMA using other known anesthetics, such as isoflurane (CID:3763) and propofol (CID: 4943), [6].
# [1] S.L. Bianchi, T. Tran, C. Liu, S. Lin, Y. Li, J.M. Keller, R.G. Eckenhoff, and M.F. Eckenhoff, Brain and behavior changes in 12-month-old Tg2576 and nontransgenic mice exposed to anesthetics. Neurobiol Aging 29 (2008) 1002-10.
# [2] Z. Xie, Y. Dong, U. Maeda, R.D. Moir, W. Xia, D.J. Culley, G. Crosby, and R.E. Tanzi, The inhalation anesthetic isoflurane induces a vicious cycle of apoptosis and amyloid beta-protein accumulation. J Neurosci 27 (2007) 1247-54.
# [3] P. Honegger, and J.M. Matthieu, Selective toxicity of the general anesthetic propofol for GABAergic neurons in rat brain cell cultures. J Neurosci Res 45 (1996) 631-6.
# [4] M.F. Eckenhoff, K. Chan, and R.G. Eckenhoff, Multiple specific binding targets for inhaled anesthetics in the mammalian brain. J Pharmacol Exp Ther 300 (2002) 172-9.
# [5] C.A. Butts, J. Xi, G. Brannigan, A.A. Saad, S.P. Venkatachalan, R.A. Pearce, M.L. Klein, R.G. Eckenhoff, and I.J. Dmochowski, Identification of a fluorescent general anesthetic, 1-aminoanthracene. Proc Natl Acad Sci U S A 106 (2009) 6501-6.
# [6] W.A. Lea, J. Xi, A. Jadhav, L. Lu, C.P. Austin, A. Simeonov, and R.G. Eckenhoff, A high-throughput approach for identification of novel general anesthetics. PLoS One 4 (2009) e7150.
# Three uL of reagents (free 1-AMA (50% saturated solution of 1-aminoanthracene
# in PBS) in columns 3, 4 as negative control and 1-AMA/apoferritin mixture (10 uM horse-spleen apoferritin in 50% saturated 1-aminoanthracene in PBS) in columns 1, 2, 5-48) was dispensed into 1536-well Greiner black assay plates. Compounds (23 nL) were transferred via Kalypsys pintool equipped with 1,536-pin array (10 nL slotted pins, V&P Scientific, San Diego, CA). Titration of the positive control, propofol, were delivered via pin transfer from separate control plates to the 2nd column of each assay plate. The starting concentration of the control, dissolved in DMSO, was at 160 mM, followed by two-fold dilution points in duplicate, for a total of 16 concentrations. The plates were incubated for 10 min at room temperature, and then read on an EnVision HTS multilabel reader (Perkin-Elmer, Waltham, MA) (end point read, 3 min/plate) using Fura2 BFP excitation filter (380 nm, bandwidth 10 nm) and fluorescein emission filter (535 nm, bandwidth 25 nm) set. A LANCE/DELFIA dichroic mirror with a cutoff wavelength at 400 nm was used to maximize signal accuracy and strength. Vehicle-only plates, with DMSO being pin-transferred to the entire column 5-48 compound area, were inserted uniformly at the beginning and the end of each library in order to monitor for and record any shifts in the background. Activity was computed as the normalized fluorescence response relative to free 1-AMA and 1-AMA/apoferritin complex values. Concentration-effect relationships were derived by using curve fitting algorithms developed in-house (http://ncgc.nih.gov/pub/openhts/). A four parameter Hill equation was fitted to the concentration-response data by minimizing the residual error between the modeled and observed responses.
# Ferritin light chain (Equus caballus), sequence (P02791 2-175 limits assumed): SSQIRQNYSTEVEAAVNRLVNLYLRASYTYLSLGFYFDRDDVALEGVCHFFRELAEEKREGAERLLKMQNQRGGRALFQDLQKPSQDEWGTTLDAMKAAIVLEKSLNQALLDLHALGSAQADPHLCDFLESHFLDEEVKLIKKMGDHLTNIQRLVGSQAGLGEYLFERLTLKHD
row,SMILES,outcome
1,CC(=O)OCC1=C(C(=O)O)N2C(=O)[C@@H](NC(=O)Cc3cccs3)[C@H]2SC1,inactive
2,COC(=O)[C@@H](N)Cc1ccc(O)c(O)c1,inactive
3,CC1=NS(=O)(=O)c2cc(Cl)ccc2N1,inactive
4,NC(=O)N1c2ccccc2C=Cc2ccccc21,inactive
5,CCN(CC)CCNC(=O)c1ccc(NC(C)=O)cc1,inactive
6,CC(=O)[C@]1(O)Cc2c(O)c3c(c(O)c2[C@@H](O[C@H]2C[C@H](N)[C@H](O)[C@H](C)O2)C1)C(=O)c1ccccc1C3=O,inactive
7,O=C(O)CP(=O)(O)O,inactive
8,Cc1ccc(Cl)c(Nc2ccccc2C(=O)O)c1Cl,inactive
9,O=C(CCNNC(=O)c1ccncc1)NCc1ccccc1,inactive
10,O=C(O)CCCCCCCC(=O)O,inactive
11,C[N+](C)(C)CCOC(N)=O,inactive
12,CN(C)CC[C@@H](c1ccc(Br)cc1)c1ccccn1,inactive
13,CC[N+](C)(C)c1cccc(O)c1,inactive
14,C[C@]12C=CC(=O)C=C1CC[C@H]1[C@@H]3C[C@@H](O)[C@](O)(C(=O)CO)[C@@]3(C)C[C@H](O)[C@@]12F,inactive
15,CCCN(CCC)C(=O)C(CCC(=O)O)NC(=O)c1ccccc1 (stereo not given),inactive
16,c1ccc2c(c1)CCCC2C1=NCCN1 (stereo not given),inactive
17,NC(N)=NC(=O)Cc1c(Cl)cccc1Cl,inactive
18,COc1ccc(CCN(C)CCCC(C#N)(c2cc(OC)c(OC)c(OC)c2)C(C)C)cc1OC (stereo not given),inactive
19,Cc1nc2sccn2c(=O)c1CCN1CCC(=C(c2ccc(F)cc2)c2ccc(F)cc2)CC1,inactive
20,O=C(O)CN(CCN(CC(=O)O)CC(=O)O)CCN(CC(=O)O)CC(=O)O,inactive

row,SMILES,outcome
1,COC(=O)[C@H]1[C@H]2C[C@@H]3c4[nH]c5cc(OC)ccc5c4CCN3C[C@H]2C[C@@H](OC(=O)c2cc(OC)c(OC)c(OC)c2)[C@@H]1OC,inactive
2,CCN1CCC[C@H]1CNC(=O)c1c(O)c(Cl)cc(Cl)c1OC,inactive
3,CCC(=O)c1ccc2c(c1)N(CCCN(C)C)c1ccccc1S2,inactive
4,CN(C)C(=O)Oc1ccc[n+](C)c1,inactive
5,CCCCNC(=O)NS(=O)(=O)c1ccc(C)cc1,inactive
6,Nc1ncn([C@@H]2O[C@H](CO)[C@@H](O)[C@H]2O)c(=O)n1,inactive
7,C(=C\c1ccccc1)/CN1CCN(C(c2ccccc2)c2ccccc2)CC1,inactive
8,CNCCCN1c2ccccc2CCc2ccccc21,inactive
9,CC(C(=O)O)c1ccc(CC2CCCC2=O)cc1 (stereo not given),inactive
10,c1cnc(N2CCN(Cc3ccc4c(c3)OCO4)CC2)nc1,inactive
11,Cc1cc(C)c(/C=C2\C(=O)Nc3ccccc32)[nH]1,inactive
12,CCOC(=O)c1cnc2c(cnn2CC)c1NN=C(C)C,inactive
13,Cc1scc2c1N(C(=O)CN1CCN(C)CC1)c1ccccc1NC2=O,inactive
14,CC(N=C(NC#N)Nc1ccncc1)C(C)(C)C (stereo not given),inactive
15,CN(C(=O)CCCOc1ccc2[nH]c(=O)ccc2c1)C1CCCCC1,inactive
16,CC(C)COCC(CN(Cc1ccccc1)c1ccccc1)N1CCCC1 (stereo not given),inactive
17,CCCN(CCC)CCc1cccc2c1CC(=O)N2,inactive
18,CC(C)(C)NCC(O)c1cc(O)cc(O)c1 (stereo not given),inactive
19,Nc1c2c(nc3ccccc13)CCCC2O (stereo not given),inactive
20,CCO/C([O-])=N/c1c[n+](N2CCOCC2)no1,inactive
